{
  "source": "the supplement of paper PMC9135407",
  "tested_on": "primary human hepatic stellate cells (donor 1)",
  "experiment": "scaled lipid accumulation score (0 = DMSO-like, 1 = nortriptyline-like); higher = stronger HSC inactivation (lipid re-accumulation), active = hit call of the paper",
  "conditions": "48 h",
  "key": {"[1]": {"conditions": "library stock concentration: 1 mM"}, "[2]": {"conditions": "library stock concentration: 10 mM"}, "[3]": {"conditions": "library stock concentration: 3.33 mM"}},
  "note": "“And” between values parts separate entries of the source, which are not always exact repeats. Equal entries are not always repeated. Structures can show the parent of a compound that is named as a salt. Among all 5,800 compounds or so, about 620 (11%) showed activity. This is one part of a sample in which actives are shown more often than they occur. Unmarked numbers belong to inactive results.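 The calls were made as follows: active = score above a cut-off or among the top three wells of a plate; in these data no inactive exceeds 0.85.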",
  "data": [
    {"smiles": "CNCC(O)c1ccc(O)c(OC)c1", "note": "(stereo not drawn) [Metanephrine hydrochloride DL]", "values": [
      {"measurement": "scaled lipid accumulation score", "result": 0.001}
    ]},
    {"smiles": "CCCCCC1OC1C/C=C\\CCCCCCCC(=O)O", "note": "(stereo not given) [Leukotoxin B (12,13-EODE)]", "values": [
      {"measurement": "scaled lipid accumulation score", "setting": "library stock concentration: 100 uM", "result": "≤ -0.021"}
    ]},
    {"smiles": "CCCCCC[C@H]1C(=O)O[C@H](C)[C@H](NC(=O)c2cccc(NC=O)c2O)C(=O)O[C@@H](C)[C@@H]1OC(=O)CC(C)C", "note": "[Antimycin A]", "values": [
      {"measurement": "scaled lipid accumulation score", "result": 0.274}
    ]},
    {"smiles": "CCCCC/C=C\\C/C=C\\C/C=C\\C/C=C\\CCCC(=O)N(C)C", "note": "[Arachidonoyl-N,N-dimethyl amide]", "values": [
      {"measurement": "scaled lipid accumulation score", "setting": "[1]", "result": 0.01}
    ]},
    {"smiles": "CC(N)C(O)c1ccccc1", "note": "(stereo not given) [Phenylpropanolamine]", "values": [
      {"measurement": "scaled lipid accumulation score", "setting": "library stock concentration: 13.2 mM", "result": "≤ 0"}
    ]},
    {"smiles": "CC(N)C(O)c1ccccc1", "note": "(stereo not given) [Phenylpropanolamine hydrochloride]", "values": [
      {"measurement": "scaled lipid accumulation score", "result": "≤ 0"},
      {"measurement": "scaled lipid accumulation score", "setting": "library stock concentration: 10.7 mM", "result": "≤ -0.001"}
    ]},
    {"smiles": "C=C[C@H]1CN2CC[C@H]1C[C@H]2[C@H](OC(=O)OCC)c1ccnc2ccc(OC)cc12", "note": "[Quinine ethyl carbonate]", "values": [
      {"measurement": "scaled lipid accumulation score", "setting": "library stock concentration: 5 mM", "result": "≤ -0.001"},
      {"measurement": "scaled lipid accumulation score", "setting": "[2]", "result": 0.318}
    ]},
    {"smiles": "CN1C[C@H](C(=O)N[C@]2(C)O[C@@]3(O)[C@@H]4CCCN4C(=O)[C@H](Cc4ccccc4)N3C2=O)C[C@@H]2c3cccc4[nH]cc(c34)C[C@H]21", "note": "[Dihydroergotamine mesylate]", "values": [
      {"measurement": "scaled lipid accumulation score", "setting": "library stock concentration: 2.9 mM", "result": "≤ 0"},
      {"measurement": "scaled lipid accumulation score", "setting": "[2]", "result": "0.16 and 0.216"}
    ]},
    {"smiles": "CN1C[C@H](C(=O)N[C@]2(C)O[C@@]3(O)[C@@H]4CCCN4C(=O)[C@H](Cc4ccccc4)N3C2=O)C[C@@H]2c3cccc4[nH]cc(c34)C[C@H]21.CS(=O)(=O)O", "note": "[Dihydroergotamine methanesulfonate]", "values": [
      {"measurement": "scaled lipid accumulation score", "setting": "[2]", "result": "1.06 (active)"}
    ]},
    {"smiles": "CN1C[C@H](C(=O)N[C@]2(C)O[C@@]3(O)[C@@H]4CCCN4C(=O)[C@H](Cc4ccccc4)N3C2=O)C[C@@H]2c3cccc4[nH]cc(c34)C[C@H]21", "note": "[Dihydroergotamine tartrate]", "values": [
      {"measurement": "scaled lipid accumulation score", "result": 0.119}
    ]},
    {"smiles": "CC(C)[C@@]1(NC(=O)[C@@H]2C[C@@H]3c4cccc5[nH]cc(c45)C[C@H]3N(C)C2)O[C@@]2(O)[C@@H]3CCCN3C(=O)[C@H](Cc3ccccc3)N2C1=O", "note": "[Dihydroergocristine mesylate]", "values": [
      {"measurement": "scaled lipid accumulation score", "result": 0.232},
      {"measurement": "scaled lipid accumulation score", "setting": "[2]", "result": 0.54}
    ]},
    {"smiles": "FC(F)(F)c1cccc(C2=CCN(CCc3ccc4ccccc4c3)CC2)c1", "note": "[Xaliproden hydrochloride]", "values": [
      {"measurement": "scaled lipid accumulation score", "setting": "[2]", "result": 0.229}
    ]},
    {"smiles": "CC(N)Cc1cnc[nH]1", "note": "(stereo not given)", "values": [
      {"measurement": "scaled lipid accumulation score", "setting": "[2]", "result": 0.028}
    ]},
    {"smiles": "CN1CC[C@]23CCCC[C@H]2[C@H]1Cc1ccc(O)cc13", "values": [
      {"measurement": "scaled lipid accumulation score", "setting": "library stock concentration: 9.9 mM", "result": "≤ 0"}
    ]},
    {"smiles": "CC(=O)O[C@H]1C[C@@H]2CC[C@@H]3[C@H](CCC4(C)[C@H]3C[C@H]([N+]3(C)CCCCC3)[C@@H]4OC(C)=O)C2(C)C[C@@H]1[N+]1(C)CCCCC1", "note": "(stereo not given in full) [Pancuronium Br]", "values": [
      {"measurement": "scaled lipid accumulation score", "setting": "library stock concentration: 3.5 mM", "result": "≤ -0.006"}
    ]},
    {"smiles": "Cc1n[nH]c2ccc(-c3cncc(OC[C@@H](N)Cc4c[nH]c5ccccc45)c3)cc12", "values": [
      {"measurement": "scaled lipid accumulation score", "setting": "library stock concentration: 400 uM", "result": "1 (active)"}
    ]},
    {"smiles": "CNC(Cc1c[nH]c2ccccc12)C(=O)O", "note": "(stereo not given) [Abrine (l)]", "values": [
      {"measurement": "scaled lipid accumulation score", "setting": "[2]", "result": "≤ 0"}
    ]},
    {"smiles": "Cc1[nH]nc2ccc(-c3cncc(OC[C@@H](N)Cc4c[nH]c5ccccc45)c3)cc12", "values": [
      {"measurement": "scaled lipid accumulation score", "setting": "library stock concentration: 80 uM", "result": 0.308},
      {"measurement": "scaled lipid accumulation score", "setting": "library stock concentration: 2 mM", "result": 0.593},
      {"measurement": "scaled lipid accumulation score", "setting": "[2]", "result": 0.427}
    ]},
    {"smiles": "C[N+]1(C)C2CCC1CC(OC(=O)c1c[nH]c3ccccc13)C2", "note": "(stereo not given) [3-Tropanylindole-3-carboxylate methiodide]", "values": [
      {"measurement": "scaled lipid accumulation score", "setting": "[2]", "result": "≤ 0"}
    ]},
    {"smiles": "O=C(N[C@H]1CN2CCC1CC2)c1ccc(Cl)cc1", "values": [
      {"measurement": "scaled lipid accumulation score", "setting": "[2]", "result": "≤ -0.001 and 0.156"}
    ]},
    {"smiles": "Cn1cc(C(=O)C(=O)N[C@H]2CN3CCC2CC3)c2ccccc21", "values": [
      {"measurement": "scaled lipid accumulation score", "setting": "[2]", "result": 0.403}
    ]},
    {"smiles": "c1ccc2c(c1)Sc1ccccc1N2CC1CN2CCC1CC2", "note": "(stereo not given)", "values": [
      {"measurement": "scaled lipid accumulation score", "setting": "[2]", "result": "1.03 (active)"}
    ]},
    {"smiles": "COc1cc2c(cc1OC)[C@@]13CCN4CC5=CCO[C@H]6CC(=O)N2[C@H]1[C@H]6[C@H]5C[C@H]43", "note": "[Brucine]", "values": [
      {"measurement": "scaled lipid accumulation score", "setting": "library stock concentration: 5.1 mM", "result": "≤ 0"},
      {"measurement": "scaled lipid accumulation score", "setting": "[2]", "result": "≤ 0"}
    ]},
    {"smiles": "O=c1c2ccccc2[se]n1-c1ccccc1", "note": "[Ebselen] [listing 1 of 3 here]", "values": [
      {"measurement": "scaled lipid accumulation score", "setting": "library stock concentration: 18.2 mM", "result": "0.952 (active)"}
    ]},
    {"smiles": "O=c1c2ccccc2[se]n1-c1ccccc1", "values": [
      {"measurement": "scaled lipid accumulation score", "setting": "[2]", "result": "1.07 (active)"}
    ]},
    {"smiles": "O=c1c2ccccc2[se]n1-c1ccccc1", "note": "[Ebselen] [listing 2 of 3 here]", "values": [
      {"measurement": "scaled lipid accumulation score", "setting": "[1]", "result": "≤ 0"}
    ]},
    {"smiles": "O=c1c2ccccc2[se]n1-c1ccccc1", "note": "[Ebselen] [listing 3 of 3 here]", "values": [
      {"measurement": "scaled lipid accumulation score", "result": "0.867 (active)"}
    ]},
    {"smiles": "CNC1=Nc2ccc(Cl)cc2C(c2ccccc2)=[N+]([O-])C1", "values": [
      {"measurement": "scaled lipid accumulation score", "setting": "[2]", "result": 0.036}
    ]},
    {"smiles": "CCCCC/C=C\\C/C=C\\C/C=C\\C/C=C\\CCCCOC(CO)CO", "note": "[2-Arachidonyl Glycerol ether]", "values": [
      {"measurement": "scaled lipid accumulation score", "setting": "[1]", "result": "≤ 0"}
    ]},
    {"smiles": "COc1ccc2cc(C(C#N)OC(=O)OCC3OC3c3ccccc3)ccc2c1", "note": "(stereo not given) [Epoxy Fluor 7]", "values": [
      {"measurement": "scaled lipid accumulation score", "setting": "[1]", "result": 0.009}
    ]},
    {"smiles": "Cc1cc2c(C(C)C)c(O)c(O)c(C=O)c2c(O)c1-c1c(C)cc2c(C(C)C)c(O)c(O)c(C=O)c2c1O", "note": "[listing 1 of 2 here]", "values": [
      {"measurement": "scaled lipid accumulation score", "setting": "[3]", "result": "≤ 0"},
      {"measurement": "scaled lipid accumulation score", "setting": "[2]", "result": 0.142}
    ]},
    {"smiles": "Cc1cc2c(C(C)C)c(O)c(O)c(C=O)c2c(O)c1-c1c(C)cc2c(C(C)C)c(O)c(O)c(C=O)c2c1O", "note": "[listing 2 of 2 here]", "values": [
      {"measurement": "scaled lipid accumulation score", "setting": "[2]", "result": "0.999 (active)"}
    ]},
    {"smiles": "Cc1cc2c(C(C)C)c(O)c(O)c(C=O)c2c(O)c1-c1c(C)cc2c(C(C)C)c(O)c(O)c(C=O)c2c1O", "note": "[Gossypol]", "values": [
      {"measurement": "scaled lipid accumulation score", "result": "≤ 0"},
      {"measurement": "scaled lipid accumulation score", "setting": "[3]", "result": 0.016},
      {"measurement": "scaled lipid accumulation score", "setting": "[2]", "result": "0.824 and 0.57"}
    ]},
    {"smiles": "CC(N)Cc1ccc(O)cc1", "note": "(stereo not given) [Hydroxyamphetamine hydrobromide]", "values": [
      {"measurement": "scaled lipid accumulation score", "setting": "[2]", "result": "≤ 0"}
    ]},
    {"smiles": "CC(C)=CCC[C@]1(C)C=Cc2c(O)c3c(c(CC=C(C)C)c2O1)O[C@]12C(=C[C@@H]4C[C@H]1C(C)(C)O[C@@]2(C/C=C(/C)C(=O)O)C4=O)C3=O", "note": "[Gambogic acid]", "values": [
      {"measurement": "scaled lipid accumulation score", "setting": "[2]", "result": 0.672}
    ]},
    {"smiles": "CCCCCCC(C)(C)c1cc(OC)c2c(c1)OC(C)(C)[C@@H]1CC=C(C)C[C@@H]21", "values": [
      {"measurement": "scaled lipid accumulation score", "setting": "[1]", "result": "≤ 0"}
    ]},
    {"smiles": "O=C1CSC(c2ccccc2Cl)c2cc(Cl)ccc2N1", "note": "(stereo not given)", "values": [
      {"measurement": "scaled lipid accumulation score", "setting": "[2]", "result": "≤ -0.006"},
      {"measurement": "scaled lipid accumulation score", "setting": "library stock concentration: 15.4 mM", "result": 0.158}
    ]},
    {"smiles": "CC[C@@]1([C@@H]2O[C@@H]([C@H]3O[C@@](O)(CO)[C@H](C)C[C@@H]3C)C[C@@H]2C)CC[C@H]([C@]2(C)CC[C@]3(C[C@H](O)[C@@H](C)[C@@H]([C@@H](C)[C@@H](OC)[C@H](C)C(=O)O)O3)O2)O1", "note": "[Monensin sodium salt]", "values": [
      {"measurement": "scaled lipid accumulation score", "result": 0.541}
    ]},
    {"smiles": "CC[C@@]1([C@H]2O[C@H]([C@H]3O[C@@](O)(CO)[C@H](C)C[C@@H]3C)C[C@H]2C)CC[C@H]([C@@]2(C)CC[C@]3(C[C@H](O)[C@@H](C)[C@@H]([C@H](C)[C@H](OC)[C@@H](C)C(=O)O)O3)O2)O1", "note": "[Monensin sodium]", "values": [
      {"measurement": "scaled lipid accumulation score", "setting": "library stock concentration: 7.2 mM", "result": 0.508}
    ]}
  ]
}
